Screening results (PubChem)
The list is not random: actives were taken first. Their share in the collection is about 1.8%.
RN4220 kill – S. aureus RN4220 growth inhibition; 0.33% of 330,000 active; OD600, 16 h; inhibition, % (concentration not given with the values); in the data active means inhibition above about 85%;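 further: plate controls were untreated cells for no effect and reference antibiotic for full effect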
PfHsp40 yeast – rescue of PfHsp40-mediated yeast toxicity | S. cerevisiae expressing PfHsp40, growth rescue, ATP luminescence | growth rescue, % at 12.5 µM | 0.68% of 340,000 active | AID 504582; in the data active means growth rescue above about 28%, passing the limit was not always enough; inconclusive means no clear call, values can overlap the other calls;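 further: yeast W303a lacking pdr1 and pdr3 grown in galactose medium; growth measured after three days at 30 °C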
SSB-PriA inh – K. pneumoniae PriA-SSBct interaction inhibition; AlphaScreen SSBct-PriA binding, biotinylated peptide; inhibition, % at 33 µM; 0.6% of 430,000 active; in the data active means inhibition mostly above about 37%, no sharp cut-off; inactive means mostly below about 20%;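 further: plate controls were negative control peptide for no effect and reference peptide for full effect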
Sa ugtP lethal – compounds lethal to S. aureus RN4220 ugtP deletion mutant; OD600 growth, 16 h; AID 1259309; 0.54% of 330,000 active; growth inhibition, % (test concentration not listed); in the data active means growth inhibition above about 68%;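 further: plate controls were untreated wells for no effect and antibiotic for full effect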
Mtb hypoxia inh – inhibitors of hypoxia-regulated fluorescent reporter in Mycobacterium tuberculosis | fluorescence inhibition, % (no concentration beside the values) | M. tuberculosis hypoxia-regulated fluorescent reporter, fluorescence | AID 1159583 | 0.1% of 300,000 active; in the data active means fluorescence inhibition mostly above about 23%, no sharp cut-off; inactive means mostly below about 17%
VHR inh abs – inhibitors of human VHR1 phosphatase (DUSP3); P51452; recombinant VHR phosphatase, pNPP absorbance; inhibition, % at 13.3 µM; 0.52% of 290,000 active; AID 1654; in the data active means inhibition above about 50%
Target sequence (P51452 whole entry, looked up): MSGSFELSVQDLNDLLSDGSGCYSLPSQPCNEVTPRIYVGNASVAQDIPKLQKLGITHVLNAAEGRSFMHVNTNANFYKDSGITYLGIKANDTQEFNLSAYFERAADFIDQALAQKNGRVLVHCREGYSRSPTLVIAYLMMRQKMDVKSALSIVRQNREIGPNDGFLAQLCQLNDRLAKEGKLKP
Starred values were filed as active, the others as inactive.

Cc1ccc(Cn2c(=O)oc3ccccc32)cc1 was read as RN4220 kill 10, PfHsp40 yeast 4, SSB-PriA inh -7, Sa ugtP lethal 8, Mtb hypoxia inh 8 and VHR inh abs 16.
For O=C(NN=Cc1ccccn1)c1ccncc1 the results were RN4220 kill 2, SSB-PriA inh -6 and Sa ugtP lethal 0.
For Cc1ccc(O)c(-c2cc(-c3cccc(Br)c3)n[nH]2)c1 the results were RN4220 kill 87*, PfHsp40 yeast 119*, SSB-PriA inh -3, Sa ugtP lethal 85, Mtb hypoxia inh -4 and VHR inh abs -5.
For Cc1ccc(-c2nc(-c3ccncc3)no2)cc1C the results were RN4220 kill 2, PfHsp40 yeast 1, SSB-PriA inh -4, Sa ugtP lethal -5, Mtb hypoxia inh -6 and VHR inh abs 59*.
Screening Oc1c(C(Nc2cccc(C(F)(F)F)c2)c2ccccn2)ccc2cccnc12 (configuration not stated) returned SSB-PriA inh 9.
O=C(NC(=S)Nc1ccc(O)cc1)C1CCCC1 was read as RN4220 kill 2, PfHsp40 yeast 1, SSB-PriA inh -8, Sa ugtP lethal 87* and Mtb hypoxia inh 16.
COc1cnn(-c2ccccc2)c(=O)c1SCc1ccc(Cl)cc1Cl was read as RN4220 kill -11, PfHsp40 yeast 88*, SSB-PriA inh -19, Sa ugtP lethal 10, Mtb hypoxia inh 1 and VHR inh abs 13.
Screening O=C(NC(=S)N1CCN(c2ccc(Cl)cc2[N+](=O)[O-])CC1)c1cccs1 returned PfHsp40 yeast 15, SSB-PriA inh 39* and VHR inh abs -4.
For CCN1CCN(c2cc(SC(C)C)nc(-c3ccc(OC)cc3)n2)CC1 the results were RN4220 kill -3, PfHsp40 yeast 0, SSB-PriA inh 13, Sa ugtP lethal 93*, Mtb hypoxia inh 14 and VHR inh abs 38.
CCCCn1c(O)c(/C=C/C=C/C=Nc2ccccc2)sc1=S was read as RN4220 kill -7, PfHsp40 yeast 42*, Sa ugtP lethal -3, Mtb hypoxia inh 10 and VHR inh abs 4.
CCC(C)N=Cc1c(Nc2ccccc2)nc2c(C)cccn2c1=O (configuration not stated) was read as RN4220 kill 6, PfHsp40 yeast 5, SSB-PriA inh 5, Sa ugtP lethal 13, Mtb hypoxia inh 51* and VHR inh abs 15.
Screening O=C(Cc1ccc(F)cc1)NCc1cc(-c2cc3ccccc3o2)on1 returned SSB-PriA inh -22.
For CN1CCN(C(CNC(=O)C(=O)NC2CC2)c2ccsc2)CC1 (configuration not stated) the results were SSB-PriA inh 8.
For CC(=O)Nc1cccc(N2C(=O)CC(N3CCC(C(=O)N4CCCCC4)CC3)C2=O)c1 (configuration not stated) the results were RN4220 kill -4, PfHsp40 yeast -2, SSB-PriA inh -5, Sa ugtP lethal -3 and VHR inh abs 16.
`O=C1C[C@@H](C(=O)Nc2ccccc2Cl)n2c(nc3ccccc32)N1` gave SSB-PriA inh -13.
For O=C(CCN1CCc2ccccc21)c1ccc2c(c1)OCCO2 the results were RN4220 kill 10, PfHsp40 yeast -1, SSB-PriA inh 48*, Sa ugtP lethal 2, Mtb hypoxia inh 2 and VHR inh abs -8.
`Fc1ccc(CSc2ncnc3sc4c(c23)CCCC4)cc1` gave RN4220 kill 8, PfHsp40 yeast 0, SSB-PriA inh -34, Sa ugtP lethal 83*, Mtb hypoxia inh 2 and VHR inh abs 27.
Screening Cn1nc([N+](=O)[O-])nc1Sc1cccc2cccnc12 returned RN4220 kill 2, PfHsp40 yeast 0, SSB-PriA inh 78*, Sa ugtP lethal 28, Mtb hypoxia inh -4 and VHR inh abs 20.
`CCCCCCOC(=O)CCn1[nH]c(=O)c2ccccc2c1=O` gave RN4220 kill 4, PfHsp40 yeast 136*, SSB-PriA inh -10, Sa ugtP lethal 3 and VHR inh abs 13.
For Cc1ccc(C(=O)CN2/C(=C(\O)c3ccccc3)C(=O)c3ccccc3S2(=O)=O)c(C)c1 the results were RN4220 kill 15, PfHsp40 yeast 35*, Sa ugtP lethal 5, Mtb hypoxia inh -3 and VHR inh abs 15.
O=C(Nc1nnc(-c2ccco2)o1)c1ccc(Cl)s1 was read as RN4220 kill 18, PfHsp40 yeast 2, SSB-PriA inh 1, Sa ugtP lethal 2, Mtb hypoxia inh -2 and VHR inh abs 2.
